Assay results taken from ChEMBL document CHEMBL2218924, “A broad activity screen in support of a chemogenomic map for kinase signalling research and drug discovery” (Biochem J, 2013).

Each compound was assayed against Rho-associated protein kinase 2 (Homo sapiens) (UniProt O75116). Settings: at 1 µM.
Chain of Rho-associated protein kinase 2 (Homo sapiens) (O75116 whole entry, looked up): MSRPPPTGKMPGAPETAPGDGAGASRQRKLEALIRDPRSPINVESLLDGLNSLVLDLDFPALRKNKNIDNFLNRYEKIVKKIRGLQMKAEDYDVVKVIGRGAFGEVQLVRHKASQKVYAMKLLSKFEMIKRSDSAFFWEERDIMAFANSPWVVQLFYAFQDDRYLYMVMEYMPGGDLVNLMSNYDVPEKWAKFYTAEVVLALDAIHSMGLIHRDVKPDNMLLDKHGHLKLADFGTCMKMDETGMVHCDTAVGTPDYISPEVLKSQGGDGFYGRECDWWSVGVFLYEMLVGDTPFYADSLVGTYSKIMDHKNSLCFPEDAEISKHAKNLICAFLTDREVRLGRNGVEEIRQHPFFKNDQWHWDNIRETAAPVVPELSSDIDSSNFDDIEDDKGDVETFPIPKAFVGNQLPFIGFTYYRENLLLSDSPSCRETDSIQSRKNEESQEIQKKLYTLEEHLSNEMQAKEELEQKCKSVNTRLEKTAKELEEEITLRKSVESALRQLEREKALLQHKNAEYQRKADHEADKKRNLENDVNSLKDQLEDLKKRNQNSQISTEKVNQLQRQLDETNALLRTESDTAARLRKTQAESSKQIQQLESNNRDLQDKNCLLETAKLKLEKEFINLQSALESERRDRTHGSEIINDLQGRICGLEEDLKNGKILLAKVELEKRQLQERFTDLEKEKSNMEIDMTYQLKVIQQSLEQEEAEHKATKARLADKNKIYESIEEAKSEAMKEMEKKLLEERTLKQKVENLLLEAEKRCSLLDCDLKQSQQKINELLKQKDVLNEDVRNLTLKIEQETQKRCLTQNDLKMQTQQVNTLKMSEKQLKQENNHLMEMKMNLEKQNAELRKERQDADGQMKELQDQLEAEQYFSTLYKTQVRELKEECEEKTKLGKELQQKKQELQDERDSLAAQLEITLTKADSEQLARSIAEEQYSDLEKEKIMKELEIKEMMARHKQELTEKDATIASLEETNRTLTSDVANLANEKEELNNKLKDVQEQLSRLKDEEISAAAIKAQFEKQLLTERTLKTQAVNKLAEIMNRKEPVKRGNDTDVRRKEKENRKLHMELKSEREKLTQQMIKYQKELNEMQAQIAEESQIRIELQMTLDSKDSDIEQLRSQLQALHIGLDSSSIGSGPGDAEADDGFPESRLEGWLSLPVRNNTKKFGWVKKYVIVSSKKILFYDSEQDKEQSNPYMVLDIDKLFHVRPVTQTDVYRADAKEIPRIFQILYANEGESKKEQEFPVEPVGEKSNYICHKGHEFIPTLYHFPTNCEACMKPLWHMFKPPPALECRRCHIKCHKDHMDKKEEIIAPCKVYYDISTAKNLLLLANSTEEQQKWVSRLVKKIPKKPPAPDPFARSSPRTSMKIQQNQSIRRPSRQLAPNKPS

Compound | residual activity [%]
COc1cc(OC)c(/C=C2\C(=O)Nc3ccccc32)c(OC)c1 | 88
CCn1cnc2c(Nc3cccc(Cl)c3)nc(N[C@@H]3CCCC[C@@H]3N)nc21 | 78
COC(=O)[C@@]1(O)C[C@H]2O[C@]1(C)n1c3ccccc3c3c4c(c5c6ccccc6n2c5c31)C(=O)NC4 | 15
CO[C@H]1[C@@H](OC)C[C@H](C)[C@@H](OC)C2=CC(=O)C=C(NC(=O)/C(C)=C/C=C/[C@H](OC)[C@@H](OC(N)=O)/C(C)=C/[C@@H]1C)C2=O | 106
O=C1Nc2ccc3ncsc3c2/C1=C/c1c[nH]cn1 | 5
C[S+]([O-])c1ccc(-c2nc(-c3ccc(F)cc3)c(-c3ccncc3)[nH]2)cc1 (centres undefined) | 119
O=S(=O)(NCCNC/C=C/c1ccc(Br)cc1)c1cccc2cnccc12 | 8
O=[N+]([O-])/C=C/c1ccc2c(c1)OCO2 | 99
CC(C)(C)c1cc(C=C(C#N)C#N)cc(Br)c1O | 115
COc1cc2nccc(Oc3ccc(NC(=O)Nc4cc(C)on4)c(Cl)c3)c2cc1OC | 76
COc1cc2ncnc(Nc3ccc(OCc4ccccc4)cc3)c2cc1OC | 119
O=c1[nH]c2ccccc2n1C1CCN(Cc2ccc(-c3nc4cc5[nH]cnc5cc4nc3-c3ccccc3)cc2)CC1 | 103
CC(C)[C@H](CO)Nc1nc(Nc2cccc(Cl)c2)c2ncn(C(C)C)c2n1 | 95
CCc1nc(-c2ccc(OC)cc2)[nH]c1-c1ccncc1 | 107
